Source: PubChem BioAssay (NCI)
About 83,000 compounds went through this panel and 20% of them were active in at least one assay; those are over-represented in the sample as a whole.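 Testing used 96-well plates and a 48-hour single-concentration exposure. Example: -40 means 40% of the starting cells died.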 Values without a mark were called inactive. The source made the active and inactive calls. Rule for the calls: active = growth percent below 10; inactive = the rest.

Key:
Test in all cases: NCI-60 one-dose screen, 48 h (100 = growth as untreated, 0 = no growth, -100 = all killed)
Conditions in all cases: 10 µM unless noted
NCI/ADR-RES ovarian = system: NCI/ADR-RES ovarian
T-47D breast = system: T-47D breast
BT-549 breast = system: BT-549 breast
MDA-MB-435 melanoma = system: MDA-MB-435 melanoma
SW-620 colon = system: SW-620 colon
MCF7 breast = system: MCF7 breast
HCT-116 colon = system: HCT-116 colon
HCC-2998 colon = system: HCC-2998 colon
KM12 colon = system: KM12 colon

| Structure (SMILES) | growth (NCI/ADR-RES ovarian) | growth (T-47D breast) | growth (BT-549 breast) | growth (MDA-MB-435 melanoma) | growth (SW-620 colon) | growth (MCF7 breast) | growth (HCT-116 colon) | growth (HCC-2998 colon) | growth (KM12 colon) |
| --- | --- | --- | --- | --- | --- | --- | --- | --- | --- |
| CC(C)(C)C(=O)OCOP(=O)(OCOC(=O)C(C)(C)C)C1CCCN(O)C1=O (configuration not stated) | 1.93% (active) | 8.21% (active) | 4.85% (active) | 36.6% | 22.9% | 0.807% (active) | 1.32% (active) | 5.6% (active) | -3.46% (active) |
| COc1ccc(S(=O)(=O)N(Cc2ccc3c(c2)C=CC(C)(C)O3)c2ccccc2)cc1OC | 68.7% | 55.1% | 54% | 87.3% | 87.1% | 50.7% | 63% | 73.6% | 88.7% |
| CCOC(=O)N1CC1 | 98% | 114% | 109% | 97.1% | 103% | 102% | 98.4% | 150% | 107% |
| O=[N+]([O-])CC(O)C(Cl)(Cl)Cl (configuration not stated) | 104% | 89.6% | 58% | 103% | 95.8% | 95.5% | 102% | 106% | 107% |
| CC[C@H](C)[C@H](NC(=O)c1nccn1C)C(=O)N(C)[C@H](C[C@@H](OC(C)=O)c1nc(C(=O)N[C@@H](Cc2ccccc2)C[C@H](C)C(=O)OC)cs1)C(C)C | 16.5% | 47.9% | 0.0991% (active) | -48% (active) | 26.1% | 17.5% | 3.27% (active) | 31.5% | 11.1% |
| C=C1C(=O)O[C@H]2[C@H]1CC/C(COC(=O)C(=O)c1cn(Cc3ccccc3)c3ccccc13)=C\CC[C@@]1(C)O[C@@H]21 | -1.18% (active) | -7.91% (active) | -77.4% (active) | -76.6% (active) | -84.8% (active) | -68.7% (active) | -81.5% (active) | -85.4% (active) | -89.7% (active) |
| CCCC(=O)O[C@@H]1C[C@H]2C[C@@H](O[C@@H]3O[C@@H](C)[C@@H](O)[C@@H](O)[C@H]3OC)C[C@@H](C[C@@H](C)/C=C/C=C\C[C@@H]3O[C@@H](C[C@@H]3C)[C@@H](O)C[C@H]3C[C@@]1(O)C(=O)O3)O2 | 67.6% | 17.4% | 46.9% | 59.1% | 87.4% | 25.7% | 56.3% | 59.4% | 65.3% |
| COC(=O)N[C@H]1CCc2c(Br)c(OC)c(OC)c(OC)c2-c2ccc(SC)c(=O)cc21 | 7.33% (active) | 50.5% | 17.1% | -55.7% (active) | 17.5% | 12.8% | 3.67% (active) | 17.2% | -4.65% (active) |
| CCCC(C)C1(CC)C(=O)NC(=O)N(C)C1=O (configuration not stated) | 104% | 87% | 105% | 97.9% | 101% | 103% | 114% | 97.9% | 110% |
| COc1cc2c(cc1OCc1ccccc1)C(CC(C)C)=[N+](C)CC2 | 101% | 58.4% | 44% | 96.6% | 93.7% | 73.4% | 85.2% | 79% | 78.8% |
| COc1ccc([As]=[As]c2ccc(OC)c(NCS(=O)(=O)O)c2)cc1NCS(=O)(=O)O (configuration not stated) | 73.7% | -41.9% (active) | -12.1% (active) | 48.8% | -1.05% (active) | -67.5% (active) | -60.2% (active) | 57.5% | 72.9% |
| CC12CCC=CC1CCC1C2CCC2(C)C(c3ccc(=O)oc3)CCC12O (configuration not stated) | -51.5% (active) | -13.6% (active) | -65.2% (active) | -95.2% (active) | -36.7% (active) | -30.6% (active) | -64.2% (active) | -21.5% (active) | -55.7% (active) |
| CSc1nc(Cl)cc(N2CC2)n1 | 119% | 108% | 111% | 116% | 105% | 105% | 105% | 138% | 111% |
| CC[C@]12C=CCN3CC[C@]4(C(=C(C(=O)OC)C1)Nc1cc(OC)c(OC(C)=O)cc14)[C@@H]32 | 9.28% (active) | 51.4% | 3.35% (active) | 3.75% (active) | 15.8% | 13.1% | 12% | 12.8% | 9.09% (active) |
| COP(=O)(OC)C(O)c1ccc(Cl)cc1 (configuration not stated) | 96.9% | 114% | 94.1% | 100% | 101% | 98.4% | 94.7% | 98.9% | 90% |
| CC1=C(CCCOC(=O)CN)C2=C(C)C3(CC3)[C@@](C)(O)C(=O)C2=C1 | 84.7% | 63.6% | 65.8% | 101% | 91.5% | 71.1% | 71.5% | 85.1% | 100% |
| CO[C@H]1CC[C@@]2(C)C(=CC[C@@H]3[C@@H]2CC[C@]2(C)C(=O)C(=O)C[C@@H]32)C1 | 104% | 97.1% | 106% | 112% | 100% | 102% | 97% | 109% | 111% |
| Cn1cc(-c2csc(-c3cn(CCCCN4CCCCC4)c4ccccc34)n2)c2cccnc21 | -17.4% (active) | 88.4% | 69.2% | -79.6% (active) | -65.2% (active) | -65.9% (active) | -90.4% (active) | 87.2% | 0.281% (active) |
| COc1cc(C=Nc2cccc(C(=O)O)c2)ccc1N(CCCl)CCCl | 103% | 96.3% | 103% | 91.5% | 90.4% | 95.2% | 104% | 74.4% | 57.3% |
| COC(=O)[C@H](Cc1ccccc1)NC(=O)c1csc([C@@H](C[C@H](C(C)C)N(C)C(=O)[C@@H](NC(=O)[C@H]2CCCN2C)C2CC2)OC(C)=O)n1 | 53.3% | 54.5% | 20.6% | -31.2% (active) | 24.5% | 20.4% | -2.44% (active) | 27.8% | 12.6% |
| CN[C@@]1(c2ccccc2Cl)CCCC[C@@H]1NCC1CCCO1 (some centres not stated) | 101% | 93% | 102% | 102% | 102% | 98.6% | 105% | 101% | 108% |
| O=C(O)C(O)C(O)C1[O][Sb]([c]2ccc([N+](=O)[O-])cc2)[O]C1CO (configuration not stated) | 111% | 109% | 114% | 107% | 103% | 93.9% | 104% | 105% | 108% |
| CCCCCCCCCCCCNC(c1ccccc1)C(O)c1ccccc1 (configuration not stated) | 68.8% | 70.4% | 103% | 91.4% | 48.1% | 63.7% | 12.2% | 43.1% | 74.9% |
| C#Cc1ccc2c(c1)C(c1ccccc1)=NCC(=O)N2C | 17.1% | 51.6% | 45.2% | 11.4% | 30.6% | 18.4% | 18.9% | 70.5% | 28.8% |
| Cc1cc(C)c(CBr)c(C)c1 | 103% | 101% | 105% | 111% | 103% | 96.4% | 110% | 114% | 105% |
| COC(=O)[C@@H](C)C[C@H](Cc1ccccc1)NC(=O)c1csc([C@@H](C[C@H](C(C)C)N(C)C(=O)[C@@H](NC(=O)[C@H]2CCCCN2C)c2ccc(F)cc2)OC(C)=O)n1 | 5.55% (active) | 45.7% | 0.368% (active) | -27.7% (active) | 22.8% | 22.3% | 3.28% (active) | 10.1% | -3.41% (active) |
| O=C(CC1(O)C(=O)N(Cc2ccccc2)c2ccc(Cl)cc21)c1ccc(C(=O)NCC2CCC3(CC2)OOC2(CCCCC2)OO3)cc1 (configuration not stated) | -42.7% (active) | -56% (active) | 11.8% | -67.8% (active) | -56.5% (active) | 17.4% | 3.72% (active) | 67.6% | -67.3% (active) |
| O=C1NC(=O)C(=Cc2cn(CCCCCCn3c4ccccc4c(=O)c4ccccc43)c3ccccc23)C(=O)N1 | 83.9% | 60.6% | 94.3% | 102% | 93.8% | 71.6% | 70.2% | 96.8% | 95.8% |
